Bioassay records: PubChem, several laboratories
The list is not random: actives were taken first. Their share in the collection is about 2.7%.
MPTP block = mitochondrial permeability transition pore inhibitors, primary screen, biochemical, isolated mouse mitochondria, absorbance. Ca2+ swelling absorbance, 30 min. inhibition, % at 10 µM. actives 1.4% (n = 360,000). AID 602449, 2012;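 active = inhibition of 50% or more, scaled per plate between neutral and stimulator controls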;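 note: 0% = DMSO wells given calcium and 100% = 1 mM EGTA wells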
SKN-1 inh = suppressors of acrylamide-induced Pgst-4::GFP reporter in worms, primary screen, SKN-1 inhibitor project, whole organism, uHTS, GFP/RFP fluorescence ratio, strain VP596 | inhibition, % at 21.8 µM | C. elegans VP596 Pgst-4::GFP/RFP ratio, 24 h | actives 0.49% (n = 360,000) | AID 624304, 2012;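 active = interference check ratio from 0.5 to 1.5 plus GFP to RFP signal ratio inhibition reaching or exceeding a fixed threshold, cut at about 30% in these data, passing the limit was not always enough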
ATG4B inh = ATG4B protease inhibitors, primary screen, biochemical, fluorescence, uHTS. Cysteine protease ATG4B (Homo sapiens), Q9Y4P1. ATG4B cleavage of LC3-PLA2, NBD-HPC fluorescence, 1 h. inhibition, % at 8.33 µM. actives 0.51% (n = 340,000). AID 504462, 2011; in the data active = inhibition above about 40%
NRP1-CendR mod = modulators of CendR peptide binding to NRP-1, primary screen, biochemical, fluorescence polarization, uHTS. Neuropilin-1 (Homo sapiens), O14786. FAM-RPARPAR peptide binding to NRP-1. inhibition, % at 25 µM. actives 0.85% (n = 360,000). AID 602438, 2012;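 active = inhibition or corrected inhibition above about 18%, plus a signal ratio from 0.5 to 1.5, limit read from the data, passing the limit was not always enough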
Target sequence (O14786 whole entry, looked up): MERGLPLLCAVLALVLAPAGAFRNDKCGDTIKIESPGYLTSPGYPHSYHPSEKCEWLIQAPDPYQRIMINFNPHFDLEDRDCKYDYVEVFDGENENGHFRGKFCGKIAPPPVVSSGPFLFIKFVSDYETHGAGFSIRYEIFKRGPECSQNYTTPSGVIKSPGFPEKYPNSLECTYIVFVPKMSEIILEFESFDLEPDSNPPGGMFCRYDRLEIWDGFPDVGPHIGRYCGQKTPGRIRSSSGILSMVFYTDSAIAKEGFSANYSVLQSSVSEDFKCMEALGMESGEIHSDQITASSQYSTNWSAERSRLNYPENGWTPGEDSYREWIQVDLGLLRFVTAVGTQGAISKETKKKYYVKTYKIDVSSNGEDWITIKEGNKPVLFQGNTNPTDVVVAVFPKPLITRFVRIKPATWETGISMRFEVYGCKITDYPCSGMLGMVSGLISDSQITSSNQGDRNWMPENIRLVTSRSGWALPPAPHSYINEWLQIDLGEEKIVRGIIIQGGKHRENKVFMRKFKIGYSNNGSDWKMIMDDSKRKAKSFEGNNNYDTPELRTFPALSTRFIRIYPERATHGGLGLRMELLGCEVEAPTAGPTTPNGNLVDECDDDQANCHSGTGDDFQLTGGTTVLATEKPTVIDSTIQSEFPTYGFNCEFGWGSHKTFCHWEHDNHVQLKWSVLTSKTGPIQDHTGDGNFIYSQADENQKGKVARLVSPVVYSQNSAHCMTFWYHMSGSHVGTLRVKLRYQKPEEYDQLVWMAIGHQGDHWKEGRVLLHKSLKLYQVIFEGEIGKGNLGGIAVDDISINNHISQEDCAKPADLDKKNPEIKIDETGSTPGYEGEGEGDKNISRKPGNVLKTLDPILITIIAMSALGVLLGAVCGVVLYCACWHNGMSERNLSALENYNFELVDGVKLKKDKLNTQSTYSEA
CFTR F508del cor = F508del CFTR correction, initial screen, CFBE line, single point; CFBE cells, YFP halide quenching; stimulated with forskolin plus potentiator P3; % fluorescence drop versus neutral controls; activity (quench increase), % at 7.58 µM; actives 0.36% (n = 350,000);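 active = mean added fluorescence quench of at least 8% versus neutral control, with both replicates also reaching 8%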;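 note: cells transiently co-express mutant CFTR-F508del with the halide-sensitive YFP; corrector assay measuring rescue of mutant channel to the surface after 24 h compound exposure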
MPTP counter = fluorescence retest of MPTP screen hits in isolated mitochondria, single concentration | shares compounds with MPTP block | membrane potential, Rhodamine 123 fluorescence | inhibition, % at 10 µM | actives 78% (n = 5,000); in the data active = inhibition above about 22%;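 note: 0% = DMSO vehicle and 100% = positive control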
MPTP abs DR = mitochondrial permeability transition pore inhibitors, dose response, biochemical, absorbance, uHTS hits; shares compounds with MPTP block; isolated mitochondria swelling; IC50, µM; actives 58% (n = 780); in the data active = IC50 below about 20 µM
MPTP counter DR = fluorescent counter-screen in isolated mitochondria, dose response, counter-screen for MPTP inhibitor project, biochemical, fluorescence, uHTS hits; shares compounds with MPTP block; isolated mitochondria counterscreen, fluorescence read-out; IC50, µM; actives 49% (n = 780); AID 651564, 2012; in the data active = IC50 below about 80 µM
The depositor's hits bear a star; · = no result given.

SMILES	MPTP block	SKN-1 inh	ATG4B inh	NRP1-CendR mod	CFTR F508del cor	MPTP counter	others
C[C@@H]1CCCCO[C@@H](CN(C)C(=O)CCC(F)(F)F)[C@@H](C)CN([C@@H](C)CO)C(=O)c2cc(NC(=O)c3ccccc3)ccc2O1	·	·	·	·	2.8	·
O=C(CNC(=O)c1cccc(Br)c1)N/N=C/c1cc(Br)cc(Br)c1O	66.2*	3.5	9.9	-8.3	0.6	13.4
Cn1nc(CC(=O)Nc2cccc3ncccc23)c2ccccc2c1=O	85.7*	-2.9	-10.4	-2.7	·	24.9*
O=C(C[C@H]1C=C[C@H](NC(=O)C2CCOCC2)[C@@H](CO)O1)NCC1CCCCC1	·	·	·	·	-2.2	·
COc1ccc(-c2cn3c(C)c(C(=O)Nc4cccc(NC(C)=O)c4)sc3n2)cc1	79.7*	-7.4	-24.9	-10.5	·	23.5*
Fc1ccc(NC(=S)Nc2cc(Cl)ccc2Cl)cc1	57.9*	9.2	-4.5	3.2	-2.8	78.4*
COc1ccc2c3c([nH]c2c1)[C@H](CO)N(C(=O)CN1CCOCC1)CC31CN(CC2CCCC2)C1	·	·	·	·	1.8	·
O=S(=O)(N[C@@H]1CCCN(Cc2ccc(OCCO)cc2)C1)c1cccc2cccnc12	·	·	·	·	-0.5	·
CCOc1ccc(S(=O)(=O)NCc2ccncc2)cc1	99.4*	-15.4	-3.6	4.7	·	84.5*
CC1(C)Cc2c(C#N)c(NCC3CCCO3)nc(-c3ccco3)c2CO1 (stereo not given)	1.0	2.3	-16.0	-24.1	·	·
CCCCOc1ccc(S(=O)(=O)N2CCCCCC2)cc1	1.3	11.6	3.4	8.8	·	·
N=C1/C(=C\c2coc3ccccc3c2=O)C(=O)N=C2SC(c3ccncc3)=NN12	93.9*	-17.1	10.7	133.3	1.2	64.0*
COc1ccc(CNC(=S)Nc2ccc(OC)cc2)cc1	-1.0	-4.8	-8.4	13.2	·	·
Cc1cc(Nc2cccc(F)c2)nc(-c2ccccc2O)n1	58.9*	5.8	9.5	7.5	·	51.2*
CC(C)NC(=O)N1CC2(C1)[C@@H](c1ccccc1)[C@H](CO)N2C(=O)c1ccccn1	·	·	·	·	-2.1	·
Oc1c(Cl)cc(Cl)cc1CNc1nc2ccccc2[nH]1	71.7*	-1.6	4.5	7.2	-4.8	76.7*
C[C@@H]1CCCCO[C@H](CN(C)Cc2ccc3c(c2)OCO3)[C@@H](C)CN([C@@H](C)CO)C(=O)c2cc(N(C)C)ccc2O1	·	·	·	·	-2.6	·
Fc1cccc(NC(=S)NCc2ccc(Cl)cc2)c1	96.1*	-0.8	1.6	-1.7	·	89.2*
O=C(C[C@@H]1CC[C@@H]2[C@H](COC[C@H](O)CN2S(=O)(=O)c2ccc(F)cc2)O1)N[C@@H]1CCN(Cc2ccccc2)C1	·	·	·	·	1.3	·
COc1ccccc1-c1ccc2n(c1=O)C[C@H]1[C@H](CO)[C@@H](C(=O)NCc3ccccn3)[C@@H]2N1C	·	·	·	·	-0.9	·
COCCNC(=O)C[C@H]1C[C@@H]2c3cc(NC(=O)CC4CC4)ccc3O[C@@H]2[C@H](CO)O1	·	·	·	·	-2.0	·
CCOc1cc(S(=O)(=O)NCc2ccncc2)ccc1Cl	100.3*	-2.8	1.3	-7.6	3.4	100.9*
Cc1ccc(C2(c3noc(CN(C)CC4CCCCO4)n3)CCCC2)cc1 (stereo not given)	-1.1	-4.1	-7.7	0.4	3.5	·
Cc1c(O)ccc2c(CN(C)Cc3ccccc3)cc(=O)oc12	83.7*	12.5	2.4	-4.7	-1.9	61.7*
COc1ccccc1OCCSc1nc2ccc([N+](=O)[O-])cc2s1	75.9*	-5.4	3.8	8.0	·	86.5*
SMILES	MPTP block	SKN-1 inh	ATG4B inh	NRP1-CendR mod	CFTR F508del cor	MPTP counter	others
O=C(COC(=O)c1cc(S(=O)(=O)N2CCCC2)ccc1O)Nc1ccc(SC(F)F)cc1	92.3*	10.5	-5.2	6.3	0.0	96.2*
O=C(CSc1nc2cc(Cl)ccc2o1)Nc1ccc(N2CCOCC2)cc1	50.9*	4.4	3.7	0.2	-2.8	67.6*
C[C@H]1CN([C@@H](C)CO)C(=O)c2cc(C#CC3CC3)cnc2O[C@@H]1CN(C)Cc1cccc(C(=O)O)c1	·	·	·	·	-0.4	·
O=C(CCSc1ccccc1Cl)Nc1cccc([N+](=O)[O-])c1	89.0*	13.0	16.9	19.2	·	84.1*
Cc1nc2ccc(NS(=O)(=O)c3cccc([N+](=O)[O-])c3)cc2s1	55.2*	12.0	2.0	11.7	-0.5	71.7*
O=C(Nc1ccncc1)Nc1ccc(Cl)cc1Cl	50.7*	-12.9	0.9	1.2	1.0	103.6*
O=C(COC(=O)C1CC2C=CC1C2)Nc1cccc(S(=O)(=O)N2CCCCC2)c1 (stereo not given)	58.8*	-1.2	-6.8	-2.5	·	37.5*
O=C(Nc1ccc(Cl)c(Cl)c1)OCc1cccnc1	90.4*	6.8	-12.5	11.9	·	95.0*
Cc1cc(Nc2ccc([N+](=O)[O-])cc2)nc2ccccc12	75.7*	6.0	-19.2	2.3	7.7	58.5*
O=C(N/N=C/c1cc([N+](=O)[O-])ccc1O)c1cc(-c2ccccc2)nc2ccccc12	98.3*	14.1	3.6	-30.6	·	50.1*
CCc1ccc(C2C(C#N)=C(N)SC(N)=C2C#N)cc1	74.4*	15.7	12.8	132.0	·	82.0*
CCOc1ccc(NC(=O)Nc2cc(-c3ccccc3)sc2C(=O)OC)cc1	4.1	9.7	14.6	-7.6	·	·
Oc1ccccc1-c1n[nH]c(-c2ccccc2O)n1	86.9*	5.8	-0.5	0.0	6.3	84.5*
O=C1OC(c2ccccc2)(c2cc(Br)ccc2O)c2ccccc21 (stereo not given)	75.7*	5.9	8.4	0.8	-4.2	97.0*
Cc1cc(C(F)(F)F)c(C#N)c(SCC(=O)Nc2nc3ccccc3s2)n1	63.2*	19.0	-5.0	-116.7	·	74.0*
CN(C)C(=O)c1cccc(-c2ccc([C@H]3[C@H]4CN(CC5CCOCC5)CCCCN4[C@H]3CO)cc2)c1	·	·	·	·	-0.6	·
CCOC(=O)C[C@H]1c2ccc(C(F)(F)F)cc2S(=O)(=O)N1Cc1ccccc1	-0.2	2.5	-1.6	6.9	1.0	·
Cc1cc(Nc2cccc(Cl)c2)nc(NCc2ccccc2)n1	82.2*	9.8	36.1	-4.7	-15.8	86.8*
COc1ccc(CCN2C(=O)CSC2=Nc2ccc(C(C)C)cc2)cc1OC	90.3*	7.0	-3.8	6.5	1.4	94.2*
